In PubChem BioAssay AID1159580 (chemical genetic matrix, 2015):
Out of some 5,500 compounds screened, about 2,000 (36%) were called active. Roughly 18% stayed inconclusive and do not appear here. The list shows a part of the results. Unmarked numbers belong to inactive results. Cut-off read from the data, not from the text of the source: active = normalized growth mostly below about 0.91 (no sharp cut-off); inconclusive = no clear call, values can overlap the other calls; inactive = mostly above about 0.92.

Experiment: chemical genetic growth profiling, strain panel (AID 1159580);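 note: tested at 20 µM; growth read once vehicle control cultures reached saturation at 30 °C; 1 = growth at the plate median or of vehicle wells; lower values mean less growth of the strain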
Conditions: growth OD
[1] = S. cerevisiae deletion strains, locus YDL101C, strain DUN1, active compounds read low
[2] = S. cerevisiae deletion strains, locus YHR030C, strain SLT2, active compounds read low

Compound: O=C1NC(=O)/C(=C/c2ccc(OS(=O)(=O)c3ccc(Cl)cc3)cc2)N1
- normalized growth (S. cerevisiae deletion strains, locus YAL013W, strain DEP1, active compounds read low): 1
- normalized growth (S. cerevisiae deletion strains, locus YBR229C, strain ROT2, active compounds read low): 1.03
- normalized growth [1]: 0.983
- normalized growth (S. cerevisiae deletion strains, locus YDL134C, strain PPH21, active compounds read low): 0.991
- normalized growth (S. cerevisiae deletion strains, locus YDR150W, strain NUM1, active compounds read low): 0.957
- normalized growth (S. cerevisiae deletion strains, locus YEL061C, strain CIN8, active compounds read low): 1.01
- normalized growth (S. cerevisiae deletion strains, locus YGR078C, strain PAC10, active compounds read low): 0.983
- normalized growth (S. cerevisiae deletion strains, locus YGR229C, strain SMI1, active compounds read low): 1.01
- normalized growth [2]: 0.989
- normalized growth (S. cerevisiae deletion strains, locus YHR087W, strain rtc3, active compounds read low): 1.02
- normalized growth (S. cerevisiae deletion strains, locus YJL187C, strain SWE1, active compounds read low): 1.04
- normalized growth (S. cerevisiae deletion strains, locus YJR043C, strain POL32, active compounds read low): 0.982
- normalized growth (S. cerevisiae deletion strains, locus YJR075W, strain HOC1, active compounds read low): 1.03
- normalized growth (S. cerevisiae deletion strains, locus YLR039C, strain RIC1, active compounds read low): 1.02
- normalized growth (S. cerevisiae deletion strains, locus YLR058C, strain SHM2 (second series), active compounds read low): 1.02
- normalized growth (S. cerevisiae deletion strains, locus YLR085C, strain ARP6, active compounds read low): 0.999
- normalized growth (S. cerevisiae deletion strains, locus YLR262C, strain YPT6, active compounds read low): 0.996
- normalized growth (S. cerevisiae deletion strains, locus YML094W, strain GIM5, active compounds read low): 1
- normalized growth (S. cerevisiae deletion strains, locus YMR219W, strain ESC1, active compounds read low): 1.01
- normalized growth (S. cerevisiae deletion strains, locus YMR263W, strain SAP30, active compounds read low): 1
- normalized growth (S. cerevisiae deletion strains, locus YNL128W, strain TEP1, active compounds read low): 0.978
- normalized growth (S. cerevisiae deletion strains, locus YNL153C, strain GIM3, active compounds read low): 0.99
- normalized growth (S. cerevisiae deletion strains, locus YNL298W, strain CLA4 (second series), active compounds read low): 0.976
- normalized growth (S. cerevisiae deletion strains, locus YNL322C, strain KRE1, active compounds read low): 0.998
- normalized growth (S. cerevisiae deletion strains, locus YNR030W, strain Alg12, active compounds read low): 1
- normalized growth (S. cerevisiae deletion strains, locus YPL055C, strain LGE1, active compounds read low): 1.06
- normalized growth (S. cerevisiae deletion strains, locus YPL241C, strain CIN2, active compounds read low): 1
- normalized growth (S. cerevisiae deletion strains, locus YPR135W, strain CTF4, active compounds read low): 0.978
- normalized growth (S. cerevisiae strains, strain wild type, active compounds read low): 0.964

Compound: O=C1Nc2ccccc2/C1=C\c1ccc(Cl)cc1
- normalized growth (S. cerevisiae deletion strains, locus YAR019C, strain CDC15, active compounds read low): 0.946
- normalized growth (S. cerevisiae deletion strains, locus YBL105C, strain PKC1, active compounds read low): 0.943
- normalized growth (S. cerevisiae deletion strains, locus YBR135W, strain CKS1, active compounds read low): 0.94
- normalized growth (S. cerevisiae deletion strains, locus YBR136W, strain MEC1, active compounds read low): 0.941
- normalized growth (S. cerevisiae deletion strains, locus YBR160W, strain CDC28, active compounds read low): 0.947
- normalized growth (S. cerevisiae deletion strains, locus YDL017W, strain CDC7, active compounds read low): 0.945
- normalized growth (S. cerevisiae deletion strains, locus YDL028C, strain MPS1, active compounds read low): 0.947
- normalized growth [1]: 0.967
- normalized growth (S. cerevisiae deletion strains, locus YDL108W, strain KIN28, active compounds read low): 0.948
- normalized growth (S. cerevisiae deletion strains, locus YDL132W, strain cdc53, active compounds read low): 0.94
- normalized growth (S. cerevisiae deletion strains, locus YDL214C, strain PRR2, active compounds read low): 0.801
- normalized growth (S. cerevisiae deletion strains, locus YDR052C, strain DBF4, active compounds read low): 0.954
- normalized growth (S. cerevisiae deletion strains, locus YDR054C, strain cdc34, active compounds read low): 0.927
- normalized growth (S. cerevisiae deletion strains, locus YDR226W, strain ADK1, active compounds read low): 0.937
- normalized growth (S. cerevisiae deletion strains, locus YDR477W, strain SNF1, active compounds read low): 0.817
- normalized growth (S. cerevisiae deletion strains, locus YER123W, strain YCK3, active compounds read low): 0.8
- normalized growth (S. cerevisiae deletion strains, locus YER133W, strain GLC7, active compounds read low): 0.815
- normalized growth (S. cerevisiae deletion strains, locus YFL009W, strain cdc4, active compounds read low): 0.942
- normalized growth (S. cerevisiae deletion strains, locus YFL029C, strain CAK1, active compounds read low): 0.95
- normalized growth (S. cerevisiae deletion strains, locus YFR003C, strain YPI1, active compounds read low): 0.942
- normalized growth (S. cerevisiae deletion strains, locus YFR019W, strain FAB1, active compounds read low): 0.924
- normalized growth (S. cerevisiae deletion strains, locus YFR028C, strain CDC14, active compounds read low): 0.941
- normalized growth (S. cerevisiae deletion strains, locus YGR040W, strain KSS1, active compounds read low): 0.823
- normalized growth (S. cerevisiae deletion strains, locus YGR052W, strain FMP48, active compounds read low): 0.779
- normalized growth (S. cerevisiae deletion strains, locus YGR092W, strain DBF2, active compounds read low): 0.82
- normalized growth [2]: 0.755 (active)
- normalized growth (S. cerevisiae deletion strains, locus YHR079C, strain IRE1, active compounds read low): 0.776
- normalized growth (S. cerevisiae deletion strains, locus YHR082C, strain KSP1, active compounds read low): 0.794
- normalized growth (S. cerevisiae deletion strains, locus YHR205W, strain SCH9, active compounds read low): 0.519 (active)
- normalized growth (S. cerevisiae deletion strains, locus YIL147C, strain SLN1, active compounds read low): 0.944
- normalized growth (S. cerevisiae deletion strains, locus YJL095W, strain BCK1, active compounds read low): 0.741
- normalized growth (S. cerevisiae deletion strains, locus YJL128C, strain PBS2, active compounds read low): 0.852
- normalized growth (S. cerevisiae deletion strains, locus YJL157C, strain FAR1, active compounds read low): 0.819
- normalized growth (S. cerevisiae deletion strains, locus YJR016C, strain ILV3, active compounds read low): 0.946
- normalized growth (S. cerevisiae deletion strains, locus YJR066W, strain TOR1 (second series), active compounds read low): 0.651
- normalized growth (S. cerevisiae deletion strains, locus YJR066W, strain TOR1, active compounds read low): 0.781
- normalized growth (S. cerevisiae deletion strains, locus YKL048C, strain ELM1, active compounds read low): 0.862
- normalized growth (S. cerevisiae deletion strains, locus YKL067W, strain YNK1, active compounds read low): 0.867
- normalized growth (S. cerevisiae deletion strains, locus YKL101W, strain HSL1, active compounds read low): 0.829
- normalized growth (S. cerevisiae deletion strains, locus YKL193C, strain SDS22, active compounds read low): 0.942
- normalized growth (S. cerevisiae deletion strains, locus YKL203C, strain TOR2, active compounds read low): 0.91
- normalized growth (S. cerevisiae deletion strains, locus YLR113W, strain HOG1, active compounds read low): 0.692 (active)
- normalized growth (S. cerevisiae deletion strains, locus YLR133W, strain CKI1, active compounds read low): 0.818
- normalized growth (S. cerevisiae deletion strains, locus YLR403W, strain SFP1, active compounds read low): 0.714
- normalized growth (S. cerevisiae deletion strains, locus YML070W, strain DAK1, active compounds read low): 0.81
- normalized growth (S. cerevisiae deletion strains, locus YMR001C, strain CDC5, active compounds read low): 0.94
- normalized growth (S. cerevisiae deletion strains, locus YMR205C, strain PFK2 (second series), active compounds read low): 0.825
- normalized growth (S. cerevisiae deletion strains, locus YMR277W, strain FCP1, active compounds read low): 0.936
- normalized growth (S. cerevisiae deletion strains, locus YNL006W, strain LST8, active compounds read low): 0.956
- normalized growth (S. cerevisiae deletion strains, locus YNL020C, strain ARK1, active compounds read low): 0.801
- normalized growth (S. cerevisiae deletion strains, locus YNL161W, strain CBK1, active compounds read low): 0.948
- normalized growth (S. cerevisiae deletion strains, locus YNL183C, strain NPR1, active compounds read low): 0.788
- normalized growth (S. cerevisiae deletion strains, locus YNL207W, strain RIO2, active compounds read low): 0.947
- normalized growth (S. cerevisiae deletion strains, locus YNL222W, strain SSU72, active compounds read low): 0.945
- normalized growth (S. cerevisiae deletion strains, locus YNL307C, strain MCK1 (second series), active compounds read low): 0.844
- normalized growth (S. cerevisiae deletion strains, locus YOL078W, strain AVO1, active compounds read low): 0.951
- normalized growth (S. cerevisiae deletion strains, locus YOL136C, strain PFK27, active compounds read low): 0.833
- normalized growth (S. cerevisiae deletion strains, locus YOR061W, strain CKA2, active compounds read low): 0.853
- normalized growth (S. cerevisiae deletion strains, locus YOR119C, strain RIO1, active compounds read low): 0.9
- normalized growth (S. cerevisiae deletion strains, locus YOR231W, strain MKK1, active compounds read low): 0.863
- normalized growth (S. cerevisiae deletion strains, locus YOR329C, strain SCD5, active compounds read low): 0.949
- normalized growth (S. cerevisiae deletion strains, locus YPL031C, strain PHO85, active compounds read low): 0.816
- normalized growth (S. cerevisiae deletion strains, locus YPL153C, strain RAD53, active compounds read low): 0.836
- normalized growth (S. cerevisiae deletion strains, locus YPL204W, strain HRR25, active compounds read low): 0.824
- normalized growth (S. cerevisiae deletion strains, locus YPL209C, strain IPL1, active compounds read low): 0.943
- normalized growth (S. cerevisiae deletion strains, locus YPL256C, strain CLN2, active compounds read low): 0.742 (active)
- normalized growth (S. cerevisiae deletion strains, locus YPR025C, strain CCL1, active compounds read low): 0.943
- normalized growth (S. cerevisiae deletion strains, locus YPR106W, strain ISR1, active compounds read low): 0.926
- normalized growth (S. cerevisiae deletion strains, locus YPR111W, strain DBF20, active compounds read low): 0.917
- normalized growth (S. cerevisiae deletion strains, strain NNK1, active compounds read low): 0.92
- normalized growth (S. cerevisiae deletion strains, strain TSCII, active compounds read low): 0.949
